From ChEMBL document CHEMBL1961873, “Compounds: GSK PKIS; Assays: Nanosyn kinase panel” (2012)

Tests used:
[1] = tested on: Epidermal growth factor receptor (Homo sapiens), P00533 [T790M]; settings: at 1 µM
[2] = tested on: Epidermal growth factor receptor (Homo sapiens), P00533 [L858R,T790M]; settings: at 0.1 µM
[3] = tested on: Epidermal growth factor receptor (Homo sapiens), P00533 [L858R,T790M]; settings: at 1 µM
[4] = target: Ephrin type-A receptor 2 (Homo sapiens) (UniProt P29317); settings: at 0.1 µM
[5] = target: Ephrin type-A receptor 2 (Homo sapiens) (UniProt P29317); settings: at 1 µM
[6] = target: T1, Ephrin type-A receptor 3 (Homo sapiens) (UniProt P29320); settings: at 0.1 µM
T1 sequence (whole entry): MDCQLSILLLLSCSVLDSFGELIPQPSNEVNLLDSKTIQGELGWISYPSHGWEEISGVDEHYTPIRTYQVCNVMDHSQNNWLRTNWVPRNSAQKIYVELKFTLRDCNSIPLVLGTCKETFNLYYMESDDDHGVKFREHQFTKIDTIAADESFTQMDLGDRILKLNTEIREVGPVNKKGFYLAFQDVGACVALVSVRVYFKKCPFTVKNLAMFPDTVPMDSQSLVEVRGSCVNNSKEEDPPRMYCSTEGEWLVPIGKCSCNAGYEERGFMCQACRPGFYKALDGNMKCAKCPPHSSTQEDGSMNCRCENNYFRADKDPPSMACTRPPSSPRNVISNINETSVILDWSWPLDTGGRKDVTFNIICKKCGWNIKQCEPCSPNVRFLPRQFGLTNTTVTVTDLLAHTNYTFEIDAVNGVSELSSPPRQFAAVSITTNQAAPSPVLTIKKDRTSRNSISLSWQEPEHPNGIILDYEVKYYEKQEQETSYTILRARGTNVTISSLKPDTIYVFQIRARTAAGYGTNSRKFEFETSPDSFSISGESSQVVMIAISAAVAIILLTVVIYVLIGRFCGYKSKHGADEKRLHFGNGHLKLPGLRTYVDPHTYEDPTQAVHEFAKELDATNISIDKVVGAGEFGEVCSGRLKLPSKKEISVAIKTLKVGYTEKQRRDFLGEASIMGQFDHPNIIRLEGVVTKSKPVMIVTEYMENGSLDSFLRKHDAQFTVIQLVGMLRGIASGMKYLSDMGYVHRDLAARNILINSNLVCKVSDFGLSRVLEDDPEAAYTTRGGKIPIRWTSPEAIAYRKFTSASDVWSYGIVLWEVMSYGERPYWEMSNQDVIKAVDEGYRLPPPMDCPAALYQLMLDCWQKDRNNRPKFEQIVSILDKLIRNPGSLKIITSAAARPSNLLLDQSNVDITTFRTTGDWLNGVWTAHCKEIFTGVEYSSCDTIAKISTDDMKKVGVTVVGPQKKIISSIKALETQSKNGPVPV

[7] = target: T1, Ephrin type-A receptor 3 (Homo sapiens); settings: at 1 µM
[8] = target: Ephrin type-A receptor 4 (Homo sapiens) (UniProt P54764); settings: at 0.1 µM
[9] = target: Ephrin type-A receptor 4 (Homo sapiens) (UniProt P54764); settings: at 1 µM
[10] = target: T2, Ephrin type-B receptor 2 (Homo sapiens) (UniProt P29323); settings: at 0.1 µM;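 note: reported as mean inhibition of EPHB2, from the GSK PKIS dataset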
T2 sequence (whole entry): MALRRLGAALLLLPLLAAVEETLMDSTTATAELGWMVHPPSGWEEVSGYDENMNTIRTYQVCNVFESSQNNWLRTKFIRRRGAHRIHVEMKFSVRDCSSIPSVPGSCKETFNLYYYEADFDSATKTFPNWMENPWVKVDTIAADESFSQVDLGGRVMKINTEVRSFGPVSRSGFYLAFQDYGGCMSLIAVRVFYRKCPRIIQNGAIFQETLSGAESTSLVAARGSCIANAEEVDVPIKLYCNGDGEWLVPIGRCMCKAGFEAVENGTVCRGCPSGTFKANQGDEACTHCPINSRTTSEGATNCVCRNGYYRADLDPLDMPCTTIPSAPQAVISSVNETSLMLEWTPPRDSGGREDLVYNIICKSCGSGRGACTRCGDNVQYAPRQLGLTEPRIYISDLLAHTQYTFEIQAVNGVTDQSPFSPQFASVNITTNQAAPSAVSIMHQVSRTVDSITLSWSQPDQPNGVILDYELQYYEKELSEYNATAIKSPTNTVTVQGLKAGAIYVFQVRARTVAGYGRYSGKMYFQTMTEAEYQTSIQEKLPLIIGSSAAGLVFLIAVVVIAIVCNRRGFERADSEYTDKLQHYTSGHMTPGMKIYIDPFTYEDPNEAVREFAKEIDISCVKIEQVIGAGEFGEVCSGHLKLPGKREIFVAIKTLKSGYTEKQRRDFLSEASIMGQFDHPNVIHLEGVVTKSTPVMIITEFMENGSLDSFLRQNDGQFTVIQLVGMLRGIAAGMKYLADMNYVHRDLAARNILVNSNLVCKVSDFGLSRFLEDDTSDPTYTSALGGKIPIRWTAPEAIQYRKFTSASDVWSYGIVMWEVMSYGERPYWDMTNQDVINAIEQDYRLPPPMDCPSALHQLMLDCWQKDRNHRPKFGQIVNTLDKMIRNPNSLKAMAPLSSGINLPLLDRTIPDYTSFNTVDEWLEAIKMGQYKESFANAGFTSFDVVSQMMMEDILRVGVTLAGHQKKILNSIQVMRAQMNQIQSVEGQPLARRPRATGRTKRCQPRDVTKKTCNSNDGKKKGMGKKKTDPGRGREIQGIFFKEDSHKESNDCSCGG

Epidermal growth factor receptor (Homo sapiens), P00533 [T790M], sequence (P00533 whole entry T790M): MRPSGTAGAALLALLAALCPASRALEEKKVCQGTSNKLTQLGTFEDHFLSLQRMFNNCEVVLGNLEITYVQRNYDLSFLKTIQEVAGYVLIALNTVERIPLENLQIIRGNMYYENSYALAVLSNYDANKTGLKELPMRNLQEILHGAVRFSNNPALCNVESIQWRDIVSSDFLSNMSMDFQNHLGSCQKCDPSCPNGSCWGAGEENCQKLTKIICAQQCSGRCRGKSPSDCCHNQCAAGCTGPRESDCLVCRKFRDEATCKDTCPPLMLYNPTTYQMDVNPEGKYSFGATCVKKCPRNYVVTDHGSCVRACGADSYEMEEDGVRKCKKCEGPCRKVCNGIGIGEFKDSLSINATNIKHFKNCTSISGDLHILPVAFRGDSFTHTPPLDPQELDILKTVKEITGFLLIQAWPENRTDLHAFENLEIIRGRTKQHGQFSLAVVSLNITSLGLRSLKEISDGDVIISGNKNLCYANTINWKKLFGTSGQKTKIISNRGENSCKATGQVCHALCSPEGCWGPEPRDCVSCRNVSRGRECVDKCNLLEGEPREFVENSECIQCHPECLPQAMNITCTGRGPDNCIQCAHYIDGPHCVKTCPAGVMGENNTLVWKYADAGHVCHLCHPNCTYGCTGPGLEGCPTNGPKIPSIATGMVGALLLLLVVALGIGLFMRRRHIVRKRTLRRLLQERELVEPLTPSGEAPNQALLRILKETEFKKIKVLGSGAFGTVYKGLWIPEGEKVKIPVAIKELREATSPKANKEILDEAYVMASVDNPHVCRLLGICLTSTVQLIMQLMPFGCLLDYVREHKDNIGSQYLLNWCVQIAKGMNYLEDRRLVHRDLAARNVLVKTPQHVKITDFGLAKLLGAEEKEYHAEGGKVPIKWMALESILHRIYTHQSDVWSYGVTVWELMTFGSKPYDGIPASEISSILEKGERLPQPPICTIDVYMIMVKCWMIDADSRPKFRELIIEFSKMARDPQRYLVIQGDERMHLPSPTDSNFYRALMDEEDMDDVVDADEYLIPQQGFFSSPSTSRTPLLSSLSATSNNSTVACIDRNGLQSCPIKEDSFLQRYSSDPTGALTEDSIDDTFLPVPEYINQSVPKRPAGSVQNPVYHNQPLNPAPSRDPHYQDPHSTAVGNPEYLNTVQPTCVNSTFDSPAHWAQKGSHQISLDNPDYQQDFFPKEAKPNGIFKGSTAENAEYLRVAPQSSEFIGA
Epidermal growth factor receptor (Homo sapiens), P00533 [L858R,T790M], sequence (P00533 whole entry T790M/L858R, looked up): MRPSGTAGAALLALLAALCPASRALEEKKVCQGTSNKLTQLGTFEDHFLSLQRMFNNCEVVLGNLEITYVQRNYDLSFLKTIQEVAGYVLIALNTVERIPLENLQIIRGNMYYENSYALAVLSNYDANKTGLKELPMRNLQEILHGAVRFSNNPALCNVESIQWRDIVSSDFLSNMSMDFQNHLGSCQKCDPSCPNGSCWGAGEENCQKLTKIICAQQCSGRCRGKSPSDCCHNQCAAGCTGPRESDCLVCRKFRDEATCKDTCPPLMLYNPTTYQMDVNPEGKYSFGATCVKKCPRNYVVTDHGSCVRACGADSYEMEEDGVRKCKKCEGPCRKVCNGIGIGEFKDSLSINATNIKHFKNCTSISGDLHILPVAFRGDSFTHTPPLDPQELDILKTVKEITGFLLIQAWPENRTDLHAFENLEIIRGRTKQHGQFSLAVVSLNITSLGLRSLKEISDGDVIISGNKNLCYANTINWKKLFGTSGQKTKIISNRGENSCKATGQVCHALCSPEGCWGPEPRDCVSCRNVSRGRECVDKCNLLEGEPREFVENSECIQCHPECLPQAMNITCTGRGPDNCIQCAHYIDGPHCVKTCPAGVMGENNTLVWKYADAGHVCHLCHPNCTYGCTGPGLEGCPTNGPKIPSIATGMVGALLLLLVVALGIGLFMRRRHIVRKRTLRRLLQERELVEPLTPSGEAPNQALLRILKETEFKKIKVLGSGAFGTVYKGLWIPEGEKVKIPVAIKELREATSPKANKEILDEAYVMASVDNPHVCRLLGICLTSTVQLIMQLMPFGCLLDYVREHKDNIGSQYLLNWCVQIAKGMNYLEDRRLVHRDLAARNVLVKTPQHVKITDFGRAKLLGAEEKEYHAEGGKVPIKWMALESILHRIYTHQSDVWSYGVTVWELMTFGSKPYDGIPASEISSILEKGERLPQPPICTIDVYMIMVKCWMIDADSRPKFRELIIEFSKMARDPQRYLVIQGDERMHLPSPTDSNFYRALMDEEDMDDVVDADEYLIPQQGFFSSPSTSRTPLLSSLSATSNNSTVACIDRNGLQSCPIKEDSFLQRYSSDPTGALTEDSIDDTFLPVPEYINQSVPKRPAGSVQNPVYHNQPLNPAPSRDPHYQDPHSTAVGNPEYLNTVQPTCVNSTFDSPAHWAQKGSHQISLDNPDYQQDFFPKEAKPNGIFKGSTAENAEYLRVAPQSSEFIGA
Ephrin type-A receptor 4 (Homo sapiens), sequence (P54764 whole entry): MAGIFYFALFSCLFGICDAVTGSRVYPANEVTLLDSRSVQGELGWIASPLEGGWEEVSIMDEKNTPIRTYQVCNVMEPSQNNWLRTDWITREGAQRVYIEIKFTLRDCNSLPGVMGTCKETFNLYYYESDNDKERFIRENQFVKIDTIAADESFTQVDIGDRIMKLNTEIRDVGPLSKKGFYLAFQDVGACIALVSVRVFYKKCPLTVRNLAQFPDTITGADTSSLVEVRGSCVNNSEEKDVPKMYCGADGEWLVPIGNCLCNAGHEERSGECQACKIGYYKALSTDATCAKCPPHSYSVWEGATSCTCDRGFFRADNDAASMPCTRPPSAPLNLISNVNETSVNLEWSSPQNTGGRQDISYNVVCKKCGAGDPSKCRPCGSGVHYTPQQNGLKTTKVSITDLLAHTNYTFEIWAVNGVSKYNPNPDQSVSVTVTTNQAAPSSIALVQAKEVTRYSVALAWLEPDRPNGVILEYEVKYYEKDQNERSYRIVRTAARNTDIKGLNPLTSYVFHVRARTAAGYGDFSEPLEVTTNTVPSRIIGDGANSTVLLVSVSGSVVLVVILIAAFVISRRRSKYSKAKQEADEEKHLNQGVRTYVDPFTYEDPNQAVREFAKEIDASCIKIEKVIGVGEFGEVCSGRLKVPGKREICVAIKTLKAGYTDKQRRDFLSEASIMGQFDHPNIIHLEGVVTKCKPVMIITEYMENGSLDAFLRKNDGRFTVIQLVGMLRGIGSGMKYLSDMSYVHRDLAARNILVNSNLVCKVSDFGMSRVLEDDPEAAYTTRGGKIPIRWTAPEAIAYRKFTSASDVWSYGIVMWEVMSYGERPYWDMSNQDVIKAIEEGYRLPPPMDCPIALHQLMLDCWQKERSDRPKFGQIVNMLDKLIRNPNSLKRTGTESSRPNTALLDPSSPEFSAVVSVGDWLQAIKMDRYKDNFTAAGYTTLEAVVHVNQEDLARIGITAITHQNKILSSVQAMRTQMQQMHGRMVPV
Ephrin type-A receptor 2 (Homo sapiens), sequence (P29317 whole entry): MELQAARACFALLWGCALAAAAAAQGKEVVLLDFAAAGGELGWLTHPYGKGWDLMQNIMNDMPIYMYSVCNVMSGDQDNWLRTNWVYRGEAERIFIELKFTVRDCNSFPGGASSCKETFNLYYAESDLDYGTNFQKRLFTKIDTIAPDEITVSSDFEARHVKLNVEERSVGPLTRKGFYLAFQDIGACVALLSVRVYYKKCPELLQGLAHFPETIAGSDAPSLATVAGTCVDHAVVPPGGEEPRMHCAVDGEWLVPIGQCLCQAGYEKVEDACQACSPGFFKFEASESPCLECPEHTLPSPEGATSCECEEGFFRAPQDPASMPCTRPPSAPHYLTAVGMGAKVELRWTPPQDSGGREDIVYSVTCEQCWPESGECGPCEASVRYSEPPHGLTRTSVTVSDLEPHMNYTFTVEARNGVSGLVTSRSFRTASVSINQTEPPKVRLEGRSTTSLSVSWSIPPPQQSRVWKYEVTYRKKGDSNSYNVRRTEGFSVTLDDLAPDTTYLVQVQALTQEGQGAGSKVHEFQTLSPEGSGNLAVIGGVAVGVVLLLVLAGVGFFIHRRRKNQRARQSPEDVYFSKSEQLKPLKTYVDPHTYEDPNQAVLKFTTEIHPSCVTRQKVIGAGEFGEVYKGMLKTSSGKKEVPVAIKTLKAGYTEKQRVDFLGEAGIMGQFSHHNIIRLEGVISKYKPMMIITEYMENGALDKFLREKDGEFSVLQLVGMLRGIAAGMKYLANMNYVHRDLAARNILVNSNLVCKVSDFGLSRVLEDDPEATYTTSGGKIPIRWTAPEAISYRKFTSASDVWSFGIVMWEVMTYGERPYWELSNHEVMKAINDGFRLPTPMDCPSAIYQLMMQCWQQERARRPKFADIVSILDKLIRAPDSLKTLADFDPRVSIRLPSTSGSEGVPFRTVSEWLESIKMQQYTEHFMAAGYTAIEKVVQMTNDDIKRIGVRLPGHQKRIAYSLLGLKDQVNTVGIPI

SMILES	inhibition [1] [%]	inhibition [2] [%]	inhibition [3] [%]	inhibition [4] [%]	inhibition [5] [%]	inhibition [6] [%]	inhibition [7] [%]	inhibition [8] [%]	inhibition [9] [%]	inhibition [10] [%]
CC1=C(C(=O)Nc2cc(Cl)c3[nH]ncc3c2)C(c2ccc(C(F)(F)F)cc2)CC(=O)N1 (stereo unspecified)	4.57	1.19	1.94	-2.83	-2.1	2.24	2.48	8.02	6.71	1.63
NC(=O)c1sc(-n2cnc3ccc(C(F)(F)F)cc32)cc1OCc1ccccc1Br	4.07	-0.44	3.88	-2.06	-1.67	2.19	5.58	10.1	8.59	5.67
Nc1nc(-c2cccc(Cl)c2)c(-c2ccc3ncccc3n2)s1	6.65	5	7.85	0.6	0.92	4.59	4.27	11	14.8	6.05
Fc1ccc(-c2nn3ncccc3c2-c2ccnc(Nc3ccc4c(c3)OCCO4)n2)cc1	63.8	45.5	88.1	2.48	14.4	7.69	18.2	17.1	55.5	34.3
CCc1nn2ncccc2c1-c1ccnc(NC2CC2)n1	1.56	-2.33	0.76	0.52	0.58	2.4	3.87	4.8	8.02	-1.23
CC(=O)NCc1cccc(C#Cc2cncnc2Nc2ccc(OCc3cccc(F)c3)c(Cl)c2)c1	0.3	1.41	1.74	-3.31	-4.19	-2.09	0.64	-2.22	–	0.63
Cc1cccc2c1NC(=O)/C2=N\Nc1ccc(S(N)(=O)=O)cc1	0.35	3.72	1.46	2.85	3.42	4.1	3.43	6.06	7.18	7.03
COc1ccc(-c2nn3ncccc3c2-c2ccnc(Nc3ccc4c(c3)OCCO4)n2)cc1	5.19	0.11	17.8	-0.24	0.86	-1.04	0.38	0.61	13.8	1.72
CCn1c(-c2nonc2N)nc2c(C#CC(C)(C)O)ncc(OC3CCNCC3)c21	1.16	1.78	0.14	1.52	0.34	1.03	3.69	4.06	6.59	-2.87
COc1cc(Nc2nccc(Nc3ccc4c(C)n[nH]c4c3)n2)cc(OC)c1OC	5.15	4.13	20.9	28	71	6.23	15.3	41.4	75.2	19.3
Fc1cccc(COc2ccc(Nc3ncnc4sc(-c5ccco5)cc34)cc2Cl)c1	3.73	0.58	3.48	2.14	1.92	3.15	4.97	7.43	9.74	9.21
CN1CCC(n2cnc(-c3ccc(F)cc3)c2-c2ccnc(N)n2)CC1	1.75	-4.77	0.83	0.47	-0.42	1.8	2.95	5.99	7.11	5.98
CC(C)(CO)CNC(=O)c1ccc2c(c1)/C(=N/Nc1ccc(S(N)(=O)=O)cc1)C(=O)N2	-0.95	-1.33	-1.42	-2.4	-2.69	-0.22	1.81	-0.06	10.3	-4.35
Fc1ccc(-c2nn3ccccc3c2-c2ccncc2)cc1	–	–	–	-1.52	-1.41	3.94	5.1	5.14	11.7	5.2
CNC(=O)c1cc(-c2ccc(F)cc2)cc(-c2ccc(S(=O)(=O)N3CCCC3)cc2)c1N	0.62	-0.37	2.95	-2.99	-1.92	2.55	2.23	5.15	6.55	2.73
CCOc1ccc2c(-c3ccnc(Nc4cccc(C(F)(F)F)c4)n3)cnn2n1	-0.36	0.8	0.09	1.2	0.67	1.59	5.76	6.67	9.91	7.74
COc1ccc(-c2cc(-c3c[nH]nc3-c3ccccn3)ccn2)cc1	4.53	2.1	4.71	2.38	1.07	4.5	7.51	8.66	14.1	7.99
